Here are results for five compounds from PubChem BioAssay.

Calls of active or inactive are those of the source.

A short description of assay [1]: optical density shifts of acrAB sulA E. coli – strain DRC41, OD650, 48 h, E. coli filamentation inducer project, primary screen (AID 1152).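 Further: E. coli MC1000 strain DRC41 lacking acrAB efflux pump and sulA.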 To be noted: higher = more signal, called active from +8 up or from −8 down.
A short description of assay [2]: probe aLefty1 binding on compound microarray – biochemical, small-molecule microarray, 635/667 nm fluorescence, primary screen (AID 1153).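 Further: score merges spot fluorescence with signal-to-noise ratio from the scanned slide images.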 To be noted: higher = more signal.
The nature of assay [3]: plasmodial surface anion channel blockers, osmotic lysis – cell-based, P. falciparum Indochina, OD700, 1 h, primary screen (AID 1154). To be noted: P. falciparum Indochina infected RBC osmotic lysis, higher = more signal, called active from +8 up or from −8 down.
Assay [4] in a line: plasmodial surface anion channel blockers, osmotic lysis – cell-based, P. falciparum Indochina, OD700, 2 h, primary screen (AID 1155).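 Further: lysis reports solute entry through the parasite surface anion channel PSAC.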 Particulars: P. falciparum Indochina infected erythrocytes, higher = more signal, called active from +8 up or from −8 down.
Assay [5] in a line: changes in parasitized red cell lysis, either direction – P. falciparum Indochina, OD700, 3 h, PSAC antagonist project, primary screen (AID 1156). To be noted: P. falciparum-infected erythrocytes, osmotic lysis, higher = more signal, called active from +8 up or from −8 down.
The nature of assay [6]: plasmodial surface anion channel blockers, osmotic lysis – cell-based, P. falciparum Indochina, OD700, 18 h, primary screen (AID 1157). Particulars: P. falciparum Indochina infected erythrocytes, osmotic lysis OD700, 18 h; higher = more signal, called active from +8 up or from −8 down.
The nature of assay [7]: S6 kinase pathway phospho-S6 level changes – cell-based, A549, cytoblot, luminescence, serum-stimulated, primary screen (AID 1158).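 Further: serum-stimulated A549 lung adenocarcinoma cells; signal is phosphorylated S6 detected by cytoblot immunostaining with HRP secondary.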 To be noted: 5 h, higher = more signal.
Assay [8] concerns the target NADPH oxidase 2 (Homo sapiens) (UniProt P04839). As to the kind of experiment: compounds shifting NOX2 Amplex Red fluorescence – cell-based, HEK293-NOX2, PMA-stimulated, NOX inhibitor project, primary screen (AID 1159). Further: test concentration not given here. To be noted: 45 min, higher = more signal, called active from +8 up or from −8 down.
The target in assay [9] is NADPH oxidase 4 (Homo sapiens) (UniProt Q9NPH5). As to the kind of experiment: compounds shifting NOX4 Amplex Red fluorescence – cell-based, HEK293-NOX4, tetracycline-induced, NOX inhibitor project, primary screen (AID 1160). Particulars: HEK293-NOX4, Amplex Red H2O2 fluorescence, 45 min; higher = more signal, called active from +8 up or from −8 down.
Sequence of NADPH oxidase 4 (Homo sapiens) (Q9NPH5 whole entry, looked up): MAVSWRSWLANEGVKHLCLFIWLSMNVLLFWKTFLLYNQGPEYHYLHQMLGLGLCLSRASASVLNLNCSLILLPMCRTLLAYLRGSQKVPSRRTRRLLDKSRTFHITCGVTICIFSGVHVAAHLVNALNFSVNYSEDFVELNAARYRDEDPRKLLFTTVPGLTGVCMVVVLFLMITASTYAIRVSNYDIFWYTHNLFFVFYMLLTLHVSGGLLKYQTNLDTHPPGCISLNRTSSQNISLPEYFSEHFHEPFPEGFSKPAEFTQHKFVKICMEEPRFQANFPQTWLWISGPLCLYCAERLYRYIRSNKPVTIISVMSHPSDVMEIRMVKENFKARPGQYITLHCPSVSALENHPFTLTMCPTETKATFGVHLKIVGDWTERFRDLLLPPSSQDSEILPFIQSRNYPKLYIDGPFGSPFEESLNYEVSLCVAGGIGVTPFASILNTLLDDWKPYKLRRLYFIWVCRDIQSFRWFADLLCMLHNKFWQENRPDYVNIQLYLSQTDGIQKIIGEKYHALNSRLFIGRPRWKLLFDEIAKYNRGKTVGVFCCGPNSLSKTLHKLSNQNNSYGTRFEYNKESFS
Assay [10] concerns the target NADPH oxidase 5 (Homo sapiens) (UniProt Q96PH1). Briefly: compounds shifting NOX5 Amplex Red fluorescence – cell-based, HEK293-NOX5, NOX inhibitor project, primary screen (AID 1161). Particulars: HEK293-NOX5, ionomycin, 45 min, higher = more signal.
Assay [11] is described as follows: compound effects on lung adenocarcinoma cell viability – A549, calcein-AM fluorescence, 48 h, basal, profiling panel (AID 1162). Further: test concentration not given here. Particulars: higher = more signal.
Assay [12] can be described thus: compound effects on differentiated 3T3-L1 adipocyte viability – cell-based, 3T3-L1 adipocytes, calcein-AM fluorescence, 48 h, basal, profiling panel (AID 1163). Further: test concentration not given here. Particulars: 3T3-L1 adipocytes viability, higher = more signal.
Assay [13] is described as follows: compound effects on hepatocellular carcinoma cell viability – HepG2, calcein-AM fluorescence, 48 h, basal, profiling panel (AID 1164). Further: test concentration not given here. Particulars: higher = more signal.
Assay [14] can be described thus: compound effects on multiple myeloma cell viability – MM1S, calcein-AM fluorescence, 48 h, basal, profiling panel (AID 1165).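 Further: viability of MM1S multiple myeloma cells under basal unstimulated conditions; test concentration not given here.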 To be noted: higher = more signal.
A short description of assay [15]: calcein-AM signal in unstimulated myeloma cells – cell-based, calcein-AM fluorescence, 48 h, PK04 Diversity Set, profiling panel (AID 1166).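 Further: cells grown under basal conditions without added stimulus; test concentration not given here.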 To be noted: RPMI8226 myeloma viability, higher = more signal.
Assay [16] can be described thus: JC-1 mitochondrial signal, unstimulated HepG2 cells – cell-based, JC-1 fluorescence, 24 h, 100 nL compound, profiling panel (AID 1167). Further: test concentration not given here. Particulars: HepG2 mitochondrial potential, higher = more signal.
The nature of assay [17]: JC-1 mitochondrial signal, unstimulated adipocytes – cell-based, JC-1 fluorescence, 3T3-L1 adipocytes, 24 h, 100 nL compound, profiling panel (AID 1168). Further: test concentration not given here. Particulars: JC-1 mitochondrial fluorescence, higher = more signal, called active from +8 up or from −8 down.
Assay [18] is described as follows: JC-1 mitochondrial signal, unstimulated myeloma cells – cell-based, JC-1 fluorescence, RPMI8226, 24 h, 100 nL compound, profiling panel (AID 1169). Further: test concentration not given here. To be noted: JC-1 mitochondrial potential fluorescence, higher = more signal.
A short description of assay [19]: JC-1 mitochondrial signal, unstimulated MM1S myeloma – cell-based, JC-1 fluorescence, 24 h, 100 nL compound, profiling panel (AID 1170). Further: test concentration not given here. Particulars: MM1S mitochondrial potential, higher = more signal.
Assay [20] can be described thus: resazurin metabolic signal in A549 cells – cell-based, resazurin fluorescence, 24 h, PK04 Diversity Set, profiling panel (AID 1171). Further: test concentration not given here. To be noted: A549 viability, higher = more signal, called active from +8 up or from −8 down. For orientation: Alamar Blue is a resazurin reagent that responds to reducing activity.

Sequence of NADPH oxidase 2 (Homo sapiens) (P04839 whole entry, looked up): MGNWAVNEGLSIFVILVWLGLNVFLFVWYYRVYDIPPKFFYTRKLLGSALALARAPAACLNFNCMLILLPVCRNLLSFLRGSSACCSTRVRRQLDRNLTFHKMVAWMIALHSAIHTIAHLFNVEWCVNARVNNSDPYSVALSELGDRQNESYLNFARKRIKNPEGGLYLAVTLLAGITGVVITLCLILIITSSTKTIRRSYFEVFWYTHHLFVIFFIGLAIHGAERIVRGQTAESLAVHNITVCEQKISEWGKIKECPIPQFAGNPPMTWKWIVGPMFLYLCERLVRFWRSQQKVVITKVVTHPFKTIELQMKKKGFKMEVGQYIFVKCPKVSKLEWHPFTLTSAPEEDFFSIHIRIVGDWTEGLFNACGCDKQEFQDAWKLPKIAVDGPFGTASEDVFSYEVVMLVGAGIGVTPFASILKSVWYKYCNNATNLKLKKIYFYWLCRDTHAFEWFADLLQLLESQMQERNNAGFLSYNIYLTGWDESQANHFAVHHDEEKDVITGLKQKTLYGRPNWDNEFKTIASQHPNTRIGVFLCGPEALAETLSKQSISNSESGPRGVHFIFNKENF
Sequence of NADPH oxidase 5 (Homo sapiens) (Q96PH1 whole entry, looked up): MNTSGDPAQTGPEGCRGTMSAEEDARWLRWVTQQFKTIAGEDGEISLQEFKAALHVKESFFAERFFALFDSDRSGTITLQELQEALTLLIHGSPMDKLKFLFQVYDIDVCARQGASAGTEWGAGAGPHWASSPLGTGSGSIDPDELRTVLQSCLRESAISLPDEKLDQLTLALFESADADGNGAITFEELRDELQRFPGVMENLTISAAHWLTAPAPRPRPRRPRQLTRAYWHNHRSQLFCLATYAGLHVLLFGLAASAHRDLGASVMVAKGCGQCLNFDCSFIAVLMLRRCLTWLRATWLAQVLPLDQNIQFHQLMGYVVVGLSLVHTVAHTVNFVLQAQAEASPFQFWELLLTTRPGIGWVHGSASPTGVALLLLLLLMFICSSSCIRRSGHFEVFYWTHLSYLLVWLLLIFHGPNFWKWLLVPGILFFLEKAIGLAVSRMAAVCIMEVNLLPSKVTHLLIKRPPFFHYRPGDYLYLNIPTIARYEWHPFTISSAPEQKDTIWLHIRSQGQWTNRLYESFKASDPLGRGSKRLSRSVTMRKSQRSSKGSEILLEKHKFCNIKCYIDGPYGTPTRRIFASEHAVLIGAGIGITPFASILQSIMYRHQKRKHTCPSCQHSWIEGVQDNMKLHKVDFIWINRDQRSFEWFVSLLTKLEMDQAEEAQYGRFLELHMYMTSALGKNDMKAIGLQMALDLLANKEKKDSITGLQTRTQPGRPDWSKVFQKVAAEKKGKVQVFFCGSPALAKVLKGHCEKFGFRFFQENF

In the case of `Cc1ccc(S(=O)(=O)N2C[C@@H](C(=O)O)[C@H](Sc3ccccc3)C[C@H]2c2ccccc2)cc1`, the z-score in [1] was -1.37 (inactive); in assay [3], 1.7 (inactive); in assay [4], 0.932 (inactive); in assay [5] it was 0.369 (inactive); in assay [6], 0.806 (inactive); in [7] it was -0.33. Further, the z-score in assay [8] was 1.63 (inactive); in assay [9], 0.111 (inactive); in assay [10], 1.73; in assay [11], -1.21; in [12], -0.27; in [13], -0.721. Moreover, the z-score was -0.279 in assay [14]; -0.45 in [15]; -0.654 in [16]; -0.883 (inactive) in assay [17]; 0.588 in [18]; 0.319 in [19]. In addition, in assay [20], the z-score is 0.111 (inactive). The composite z-score in assay [2] turned out to be 0.409.

For `O=C1OCC=C[C@H]2OC34C=CCN(Cn5nnc6ccccc65)C(=O)[C@H]3N(CCCCCO)C(=O)[C@@H]4[C@@H]12` (stereo not given in full), the z-score is 0.911 (inactive) in [1]; 0.896 (inactive) in [3]; 0.212 (inactive) in [4]; 1.11 (inactive) in [5]; 0.383 (inactive) in [6]; -0.433 in [7]. In addition, the z-score in assay [8] was 1.95 (inactive); in assay [9], 0.223 (inactive); in [10], 1.32; in [11] it was -0.382; in [12], 0.188; in assay [13], -0.609. Further, the z-score is 0.823 in assay [14]; 0.903 in assay [15]; -0.0737 in assay [16]; -0.135 (inactive) in [17]; 0.205 in assay [18]; 0.183 in assay [19]. The z-score in [20] is -0.301 (inactive). In [2], the composite z-score is -0.418.

For the compound `CCCC[C@H]1C[C@@H]1[C@@H]1N(P(=O)(c2ccccc2)c2ccccc2)C[C@@](O)(c2ccccc2)CC12CC2`, the z-score in [1] is -1.84 (inactive); in assay [3], 2.07 (inactive); in [4], 1.07 (inactive); in assay [5], 0.425 (inactive); in [6] it was 1.55 (inactive); in [7], -0.443. In addition, the z-score in assay [8] is -0.476 (inactive); in assay [9], -0.925 (inactive); in assay [10], -2.1; in [11], -3.9; in assay [12], -0.228; in [13], -5.35. For the same compound, the z-score in [14] was -3.29; in [15] it was -4.7; in assay [16], -2.84; in [17], -0.556 (inactive); in [18], -0.917; in [19], -2.78. Also, the z-score in [20] is 4.58 (inactive). In assay [2], this compound showed a composite z-score of 0.404.

As for `CCCCC(=C=CC[C@@H](O)c1cccc(OCCO)c1)C[C@@H](O)c1ccccn1`, the z-score in assay [1] is 0.158 (inactive); in [3], 14 (active); in assay [4], 1.33 (inactive); in assay [5], 0.375 (inactive); in assay [6] it was 0.504 (inactive); in assay [7], -0.0848. Besides, the z-score in [8] is -1.68 (inactive); in assay [9], -0.544 (inactive); in [10], -1.46; in assay [11], -0.0385; in [12], 0.317; in assay [13], 0.175. Moreover, the z-score in [14] was 0.225; in assay [15], 0.427; in [16], -0.667; in assay [17], 0.316 (inactive); in [18] it was 0.907; in [19] it was -0.578. Besides, the z-score in assay [20] is 0.764 (inactive). In addition, the composite z-score in assay [2] is -0.147.

Regarding `C=C(CCCC)C(=O)CC[C@@H](OC(C)=O)c1ccc(CO)o1`, the z-score is 0.0002 (inactive) in assay [1]; 0.113 (inactive) in [3]; 0.0176 (inactive) in [4]; -1.18 (inactive) in [5]; 0.184 (inactive) in assay [6]; -0.0622 in assay [7]. For the same compound, the z-score was -1.23 (inactive) in assay [8]; -0.538 (inactive) in [9]; -2.37 in assay [10]; -0.779 in assay [11]; 0.37 in [12]; -0.293 in [13]. The z-score in assay [14] is 0.0178; in assay [15], -0.878; in assay [16], -0.885; in [17], 0.352 (inactive); in assay [18], 0.703; in assay [19], -0.179. Further, the z-score in assay [20] is -0.0655 (inactive). The composite z-score in assay [2] is -0.0278.
